Pf growth 48h = P. falciparum growth inhibition at 48 hours (one generation); P. falciparum luciferase growth in erythrocytes, 48 h; Potency, µM (titrated, usually from 28.7 µM), for the others: top-dose activity change, negative = inhibition, hits mostly inhibitors; 310,000 tested, 5.9% active; AID 504832; also: potency is read from the fitted curve at half-maximal effect
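Cell-based growth assay: transgenic P. falciparum expressing firefly luciferase, cultured in red cells within RPMI 1640 containing 0.5% w/v Albumax, 24 mM bicarbonate and gentamycin. A drop in luciferase activity indicates inhibition.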
Pf growth 96h = inhibits malaria parasite growth, 96 h; P. falciparum luciferase reporter growth, 96 h; Potency, µM (titrated, usually from 28.7 µM), for inactives: at the top dose activity change, negative = inhibition, hits mostly inhibitors; 320,000 tested, 6.9% active; also: potency is read from the fitted curve at half-maximal effect
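Two parasite generations (96 h, 37 C, 5% CO2) of compound exposure in infected erythrocytes (0.05% parasitemia, 2% hematocrit). Luciferase-reporter P. falciparum; decreased luminescence indicates inhibited growth, aimed at apicoplast-acting delayed death.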
Sm TGR block = inhibitors of Schistosoma mansoni thioredoxin glutathione reductase; Q962Y6; purified TGR, DTNB reduction, TNB absorbance 405 nm; Potency, µM (titrated, usually from 114 µM), for inactives: top-dose activity change, negative = inhibition, actives largely listed as inhibitors; 360,000 tested, 3% active; AID 485364; also: potency is read from the fitted curve at half-maximal effect; nearly all actives have a fitted effect of over 60% in size
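TGR 20 nM + NADPH 100 uM (dispensed conc.), cpd preinc 15 min RT; start with NADPH (500 uM addition) then DTNB (15 mM addition). Kinetic TNB absorbance, 405 nm filter. Four-parameter Hill fit across titration.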
HCMV inh = human cytomegalovirus inhibition | activity change, negative = inhibition, % at 57.5 µM | 410,000 tested, 4.5% active | HFF cells, HCMV-luciferase reporter, 72 h; active compounds read low; in the data active = activity change below about -60%; inconclusive = no clear call, values can overlap the other calls; inactive = above about -39%
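After 16 h attachment at 37C, HFF cells received test compound and HCMV-luciferase (1 PFU/cell); reporter luminescence read 72 h later, data normalized against buffer-only and known inhibitor Salinomycin.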
Giardia FBPA inh = blocks Giardia fructose-bisphosphate aldolase activity | Potency, µM (series often up to 59.6 µM), for inactives: top-dose activity, negative = inhibition, usual class: inhibitors | A8B2U2 | purified Giardia FBPA | 290,000 tested, 0.71% active; also: potency is read from the fitted curve at half-maximal effect; nearly all actives have a fitted effect of over 55% in size
Target sequence (A8B2U2 whole entry, looked up): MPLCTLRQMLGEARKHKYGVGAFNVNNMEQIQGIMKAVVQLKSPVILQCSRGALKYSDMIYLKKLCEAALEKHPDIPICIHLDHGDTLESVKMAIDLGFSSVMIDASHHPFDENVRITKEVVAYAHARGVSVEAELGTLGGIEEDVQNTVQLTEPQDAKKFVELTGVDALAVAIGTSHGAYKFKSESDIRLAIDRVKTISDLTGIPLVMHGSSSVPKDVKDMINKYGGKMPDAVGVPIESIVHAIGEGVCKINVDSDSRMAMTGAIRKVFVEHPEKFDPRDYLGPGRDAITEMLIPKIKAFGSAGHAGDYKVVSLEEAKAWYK
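Giardia FBPA (40 nM reagent) was preincubated 10 min at RT with compound (up to 57.5 uM final), then substrate plus GAPDH/TPI/NAD/arsenate coupling system with diaphorase/resazurin was added; resorufin fluorescence (525/598 nm) was read after 20 min.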
Numbers without * were called inactive; ? = inconclusive; · = no result shown; [ ] = another dose, or the depositor's remark. Shown are actives, neighbours in structure and some others; about 14% of the full set was active somewhere. Unless noted, calls follow the shape of the dose curve; as a rule, active = well fitted curve in the direction sought with a large enough effect; inconclusive = small, poorly fitted or top-dose-only effect, or another doubt; inactive = no such curve, though single readings can be large; an effect the other way counts as inactive or inconclusive. % is scaled to controls: 0 for no effect and ±100 for the full control effect.

SMILES | Pf growth 48h | Pf growth 96h | Sm TGR block | HCMV inh | Giardia FBPA inh
Cc1nn(C)c(C)c1CN(C(=O)C1CCC(=O)N(C2CCCCCC2)C1)C(C)C (centres undefined) | ? | 12µM* | -20% | -31 | ·
CC(C)OC(=O)/C(=C/c1ccco1)c1ccccc1 | -18% | -4% | 10µM* | -12 | -10%
Cc1ccc(N2CCN(S(=O)(=O)c3ccc(Cl)s3)CC2C)cc1 (centres undefined) | ? | ? | 12% | 11 | ·
CCOc1ccc(C2=CS/C(=C(\C#N)c3nnc4n3CCCCC4)N2CC)cc1 | ? | -3%[5.75 µM] | -4% | -63* | -15%
COc1cc(/C=C/C(=O)NC(C)CCc2ccccc2)cc(OC)c1OC (centres undefined) | -29% | 19% | -11% | 5 | 0%
CC(C)(C)NC(=O)CCCCCCCC(=O)NC(C)(C)C | 4% | -18% | 0% | 10 | 3%
COC(=O)c1ccc(Cn2nc(C)c([N+](=O)[O-])c2C)o1 | -22% | 13µM* | 5% | 12 | 1%
COc1cccc2c1C(=O)c1c(O)c3c(c(O)c1C2=O)C[C@@](O)(C(C)=O)C[C@@H]3O[C@H]1C[C@H](N)[C@H](O)[C@H](C)O1 | 0.37µM* | 0.59µM* | -9% | -100* | ?
COc1ccc(NC(=O)N2CC[C@@]3(CCCN(C(=O)c4cccn4C)C3)C2)cc1 | · | · | · | · | 0%
CCc1nc2c(OCC(=O)c3ccc(F)cc3)cccn2c1N(C)C(=O)c1cccs1 | · | · | · | -18 | ·
O=C(Nc1ccc2oc(-c3cccc(Cl)c3Cl)nc2c1)c1cccc(Br)c1 | · | · | -8% | -74* | ·
O=C(Nc1ccc(F)cc1)C(c1ccccc1)N1CCN(c2ccncc2)CC1 (centres undefined) | · | · | · | -17 | ·
CCC(=O)N(C)C[C@H]1Oc2ncc(C#Cc3ccncc3)cc2C(=O)N([C@@H](C)CO)C[C@@H]1C | · | · | · | -15 | ·
CCN1CCCC1CNCc1cccc(OC)c1OCc1ccccc1F (centres undefined) | · | ? | -18% | 16 | -11%
Cc1nnsc1C(=O)NNc1ccc(C(C)(C)C)cc1 | -7% | -2% | 35µM* | 27 | -2%
Cc1oc(-c2ccc(C(=O)NCc3ccccc3F)cc2)nc1COc1ccccc1 | · | · | 3% | -16 | ·
Cc1ccccc1NS(=O)(=O)c1ccc(Br)s1 | · | · | -4% | 16 | ·
C[C@@H]1CN([C@@H](C)CO)C(=O)c2cc(NS(C)(=O)=O)ccc2O[C@@H](C)CCCCO[C@H]1CN(C)Cc1ccc2c(c1)OCO2 | · | · | · | 1 | ·
CCCCN(CC)C(=O)CSc1nc2ccccc2c(=O)n1Cc1ccco1 | · | · | -8% | -40 | ·
Cc1cc(C)c[n+](CC(=O)c2ccc(C)c([N+](=O)[O-])c2)c1 | 24% | ? | -17% | -31 | -1%
CC(CCC(=O)O)C1CCC2C3C(O)CC4CC(O)CCC4(C)C3CC(O)C12C (centres undefined) | 2% | 48% | -2% | -16 | 20%
COc1cc(-c2nnc(SCC(=O)NC3CCS(=O)(=O)C3)o2)cc(OC)c1OC (centres undefined) | 11% | 10% | 3% | -11 | 8%
O=C(Nc1ccc(F)cc1)c1nc(S(=O)(=O)Cc2ccccc2)ncc1Cl | 6% | 54% | 6.3µM* | -112* | ·
Cc1nc2cc(F)ccc2n1C1CCN(C(=O)c2c(F)cccc2F)CC1 | 1.5µM* | -10% | 1% | -17 | -17%
Cc1ccc(N2C(=O)NC(=O)/C(=C\C=C\c3ccco3)C2=O)cc1 | 9% | 33% | 11µM* | -100* | -4%
SMILES | Pf growth 48h | Pf growth 96h | Sm TGR block | HCMV inh | Giardia FBPA inh
CCOc1ccc(C2=Nc3ccc(Br)cc3C(c3ccc(N4CCOCC4)cc3)=NN2)cc1 | 10µM* | ? | -9% | 0 | -6%
CC(=O)c1c(C)nc(-c2ccccc2)nc1N | 78% | 43% | -7% | 14 | ?
COc1cc(C(=O)/C=C/c2cccnc2)c([N+](=O)[O-])cc1OC | 2.9µM* | ? | ? | -100* | ·
COc1ccc(S(=O)(=O)N2CCCCCC2)cc1C(=O)N(C)Cc1ccc(C)cc1 | ? | ? | 4% | -36 | ·
CSc1ccc(S(=O)(=O)NC(C)c2ccccc2)cc1 (centres undefined) | 9% | 9% | · | ? | 1%
CC1CCC(NC(=O)c2cc3c(s2)CS(=O)(=O)C3)CC1 (centres undefined) | -9% | 12µM* | -21% | 40 | -1%
Cc1ccccc1CSCCNC(=O)c1ccccc1 | 12µM* | 0% | -1% | -10 | 0%
CC(=O)Nc1ccc(NC(=O)[C@H](C)NC(=O)c2ccco2)cc1 | 11% | 1% | -21% | 29 | -14%
COc1cccc(Oc2ccc(C(F)(F)F)cc2NC(=O)C2=COCCO2)c1 | ? | 7.4µM* | 21% | -28 | ·
O=C(COc1ccccc1Cl)OCc1cc(=O)n2nc(C3CCCCC3)sc2n1 | · | · | -5% | 20 | ·
COc1ccc(Cc2nc3ccccc3n2Cc2ccccc2F)cc1 | · | · | -1% | -12 | ·
O=C(NCc1nc2ccccc2[nH]1)C1=C[C@@H](c2ccc(C(F)(F)F)cc2)C[C@@H](OCc2ccc(CO)cc2)O1 | · | · | · | 12 | ·
O=C(CSc1nnc(-c2ccc(F)cc2)c2ccccc12)Nc1c(F)cccc1F | -17% | ? | 8% | -83* | 4%
COc1ccc(NS(=O)(=O)c2ccc(NC(=O)c3ccc(Br)cc3)cc2)nn1 | 7% | 5% | · | 4 | -5%
COc1ccc(CCNC(=O)c2cc3c(=O)n4ccccc4nc3n(C3CCCCC3)c2=N)cc1 | ? | 4.1µM* | -6% | -7 | ·
COc1ccc(CN2CCc3c([nH]c4ccccc34)C2)c(OC)c1C | ? | ? | 4% | -3 | ?
COc1cc(/C=C/C(=O)OCC(=O)Nc2c(C)n(C)n(-c3ccccc3)c2=O)ccc1O | -6% | 1% | -19% | 0 | ·
C=CCn1c(SCc2c(C)noc2C)nc2ccccc2c1=O | · | 13µM* | -9% | -1 | 3%
Cc1ccc2nc(-c3ccc4c(c3)OCCO4)cn2c1 | -89% | 67% | 21% | -103* | ?
CCOC(=O)[C@]12Cc3cc(Cl)ccc3[C@H]1N(Cc1ccccc1)C(=O)c1ccccc12 | · | · | · | -34 | ·
CCOc1cccc(C(=O)Nc2ccc(N3CCCC3)cc2)c1 | 0% | 0% | -13% | -29 | -4%
CC(C)OC(C)C | · | · | · | · | 7%
C=CCN(CC=C)C(=O)c1cc2ccccc2c(=O)o1 | 2% | -17% | 20% | -63* | 10%
O=C(NC1CCCCCC1)c1ccc2c(c1)sc1nc(-c3ccc(F)cc3)cn12 | · | · | -22% | · | ·
